Test results published in ChEMBL document CHEMBL1201862, “PubChem BioAssay data set” (2004).
Among all 55,000 sequences or so, about 2,500 (4.5%) were called active. Rule as the data show it: active = GI50 up to about 1.1 µM and inactive = higher. Not all results are given here. Entries with a potency or affinity are not part of this list.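 Values below derive from 48-hour exposures of cells grown in 96-well plates, with endpoints linearly interpolated between the two concentrations bracketing the appropriate inhibition level. Abbreviation: GI50, concentration required for 50% inhibition of growth.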

Test system: EKVX
Assay: NCI tumour cell line growth inhibition, 48 h

Substance | GI50 [µM]
[Bis(aminomethyl)pentamethylenesilane]dichloropaltinum(II), CHEMBL2146202 | 18.2
[Bis(aminomethyl)ethylmethylsilane]tetrachloroplatinum(IV), CHEMBL2146192 | 29.6
[Bis(aminomethyl)tetramethylenesilane]tetrachloropaltinum(IV), CHEMBL2146189 | 40.9
[Bis(aminomethyl)tetramethylenesilane]dichloropaltinum(II), CHEMBL2146205 | 55.6
[Bis(aminomethyl)dimethylsilane]tetrachloroplatinum(IV), CHEMBL2146190 | 38.2
CISPLATIN, CHEMBL11359 | 7.1
[Bis(aminomethyl)diethylsilane]tetrachloroplatinum(IV), CHEMBL2146203 | 31.6
mu-(1,7-nanodiamine-N,N')bis-(cis-aminedichloroplatimum (II)), CHEMBL2146215 | > 100
[Bis(aminomethyl)dimethylsilane]dichloroplatinum (II), CHEMBL2146201 | > 100
[Bis(aminomethyl)pentamethylenesilane]tetrachloropaltinum(IV), CHEMBL2146204 | 56.1
cis-Bis[[(trimethylsilyl)methyl]amino]tetrachloroplatinum(IV), CHEMBL2146191 | 4.68
